# AmpC inh detg – qHTS Inhibitors of AmpC Beta-Lactamase (assay with detergent); P00811; AmpC hydrolysis of nitrocefin, absorbance 480 nm, 0.01% Triton; Potency, µM (doses to about 114 µM), without a hit: top-dose activity change, negative = inhibition, usual class: inhibitors; actives 0.041% (n = 370,000);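 note: 0% = no-compound wells and -100% = no-enzyme wells; nearly all actives have a fitted effect of over 25% in size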
# Target sequence (P00811 whole entry, looked up): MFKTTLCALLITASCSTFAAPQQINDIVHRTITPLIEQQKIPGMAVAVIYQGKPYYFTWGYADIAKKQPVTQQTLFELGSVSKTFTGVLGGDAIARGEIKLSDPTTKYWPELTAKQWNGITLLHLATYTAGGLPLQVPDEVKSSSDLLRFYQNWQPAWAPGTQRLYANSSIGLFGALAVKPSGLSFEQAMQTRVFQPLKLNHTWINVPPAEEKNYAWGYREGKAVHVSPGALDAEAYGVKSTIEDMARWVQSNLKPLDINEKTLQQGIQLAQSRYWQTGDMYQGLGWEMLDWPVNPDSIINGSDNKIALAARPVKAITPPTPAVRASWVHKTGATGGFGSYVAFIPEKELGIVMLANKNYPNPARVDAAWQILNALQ
#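 20 mM phosphate pH 7.0 + 0.01% (detergent screen) or 0.0001% Triton X-100; 5.3 nM AmpC reagent; cpd preinc 15 min RT; nitrocefin (800 uM stock) to start; A480 q20 s × 4 min; Activity was normalised to no-enzyme and no-compound control wells.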
# Sm TGR block – qHTS Assay for the Inhibitors of Schistosoma Mansoni Peroxiredoxins; Schistosoma mansoni thioredoxin glutathione reductase (TGR), Q962Y6; AID 485364, 2010; purified TGR, DTNB reduction, TNB absorbance 405 nm; Potency, µM (top dose mostly 114 µM), for the others: top-dose activity change, negative = inhibition, actives largely listed as inhibitors; actives 3% (n = 360,000); note: nearly all actives have a fitted effect of over 60% in size
#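 First, TGR (20 nM dispensed) and NADPH were mixed with compound. Second, a 15 min room-temperature incubation followed. Third, further NADPH and then DTNB were added to start the reaction. Finally, TNB absorbance was monitored kinetically.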
# AmpC inh no detg – qHTS Inhibitors of AmpC Beta-Lactamase (assay without detergent) | Potency, µM (highest dose often 57.1 µM), without a hit: top-dose activity change, negative = inhibition, usual class: inhibitors | P00811 | actives 0.52% (n = 330,000) | AmpC nitrocefin hydrolysis, absorbance 480 nm, 0.0001% Triton;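 note: plate controls were no compound for no effect and no enzyme for full effect; nearly all actives have a fitted effect of over 20% in size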
#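 AmpC (5.3 nM in the dispensed reagent) in 20 mM phosphate pH 7.0 with 0.01% (detergent screen) or 0.0001% Triton X-100 was preincubated with compounds for 15 min at room temperature. Nitrocefin was then added from an 800 uM solution, and hydrolysis was followed at 480 nm.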
# * marks the source's active call; other numbers are inactive results; u = inconclusive; x = no result shown. Hits are enriched below; roughly 3.3% of the tested compounds scored in any of these assays. Calls come from the whole dose curve; as a rule, active = well fitted curve in the direction sought with a large enough effect; inconclusive = small, poorly fitted or top-dose-only effect, or another doubt; inactive = no such curve, though single readings can be large; an effect the other way counts as inactive or inconclusive. Unless noted, % is set by controls: 0 for no effect and ±100 for the full control effect; potency is the fitted concentration of half-maximal effect.
SMILES,AmpC inh detg,Sm TGR block,AmpC inh no detg
O=C1CC(N(O)c2ccccc2)C(=O)N1c1cc(Cl)cc(Cl)c1 (stereo unspecified),u,u,-41%
Cc1ccc(C)c(NC(=S)Nc2cccnc2)c1,-11%,u,-12%
CC(=O)Nc1ccc(NC(=O)CN2C(=O)CC(c3ccco3)Sc3ccccc32)cc1 (stereo unspecified),19%,-1%,x
NC(=O)c1c(NC(=O)CSc2nnc(-c3ccco3)n2-c2ccccc2)sc2c1CCC2,-6%,22µM*,-4%
CCOC(=O)C(c1ccccc1)C(Nc1ccc(F)cc1)c1ccccn1 (stereo unspecified),-5%,-10%,35%
CCOc1ccc(OCc2ccc(C(=O)NCC3CCCO3)o2)cc1 (stereo unspecified),-4%,-10%,u
Cc1oc(-c2ccc(Cl)cc2)nc1CS(=O)CC(=O)NC1CCCC1 (stereo unspecified),-8%,8.9µM*,60%
COc1cccc(CNC(=O)CSc2nc(=O)n(Cc3ccncc3)c3c2CCC3)c1,-8%,-2%,-10%
CC(C)c1ccc(NC(=O)C(c2ccc3c(c2)OCO3)N2CCCCC2)cc1 (stereo unspecified),u,0%,0%
O=C(CSc1nc2ccccc2s1)NCc1cc([N+](=O)[O-])ccc1O,u,-7%,-30%
COc1ccccc1NC(=O)C(=O)N/N=C(\C)CC(=O)Nc1ccccc1C(F)(F)F,-11%,-15%,-4%
CCc1ccc(O)c(N=Cc2ccccc2O)c1,u,u,-23%
FC(F)(F)c1nnc2c(Sc3ccccn3)nc3ccccc3n12,0%,25µM*,-10%
CCOC(=O)C1(Cc2ccccc2C)CCCN(Cc2cc(OC)c(O)c(OC)c2)C1 (stereo unspecified),7%,4.5µM*,61%

# Screening results: PubChem, National Center for Advancing Translational Sciences (NCATS)
